NS1 inh – blocks influenza NS1 protein function; Potency, µM (series often up to 46.1 µM), inactives show at the highest dose activity, positive = more growth; hit rate 0.4% among 270,000; calls by dose curve; also: actives are rising curves; nearly all actives have a fitted effect of over 50% in size
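Read-out: OD600 growth recovery of NS1-expressing budding yeast. Cells grown overnight at 30C in -URA glucose medium, washed, resuspended and diluted 1:100 in 2% galactose assay medium, pH 6.0. Same strain lacking NS1 served as positive control.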
Pf growth 96h – P. falciparum growth inhibition at 96 hour, primary screen for plastid delayed-death inhibitors; P. falciparum luciferase reporter growth, 96 h; Potency, µM (doses to about 28.7 µM), for the others: top-dose activity change, negative = inhibition, most hits filed as inhibitors; hit rate 6.9% among 320,000; AID 504834; also: % is scaled to controls: 0 for no effect and ±100 for the full control effect
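Luminescence readout: decreased luciferase signal marks inhibited growth of reporter-expressing P. falciparum in infected red cells (2% hematocrit, 0.05% parasitemia final), exposed to compound two generations (96 h, 37 C, 5% CO2).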
AMA1 RON2 block – disrupts binding of P. falciparum AMA1 to RON2 | AlphaScreen AMA1-biotinylated RON2 peptide binding | Potency, µM (series often up to 58.2 µM), for the others: at the top dose activity change, negative = inhibition, usual class: inhibitors | hit rate 0.2% among 360,000 | AID 720542;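 also: 0% = vehicle wells and -100% = peptide control; nearly all actives have a fitted effect of over 45% in size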
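AMA1 (3D7) with his tag at 25 nM final met compounds first, then biotinylated RON2 peptide at 25 nM; detection used donor plus acceptor beads, 10 µg/mL apiece, read by AlphaScreen after 30 min at room temperature.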
Sm TGR block – inhibitors of Schistosoma mansoni thioredoxin glutathione reductase; Q962Y6; purified TGR, DTNB reduction, TNB absorbance 405 nm; Potency, µM (top dose mostly 114 µM), without a hit: top-dose activity change, negative = inhibition, actives largely listed as inhibitors; hit rate 3% among 360,000; AID 485364; also: % is scaled to controls: 0 for no effect and ±100 for the full control effect; nearly all actives have a fitted effect of over 60% in size
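First, TGR (20 nM dispensed) and NADPH were mixed with compound. Second, a 15 min room-temperature incubation followed. Third, further NADPH and then DTNB were added to start the reaction. Finally, TNB absorbance was monitored kinetically.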
Pf growth 48h – P. falciparum growth inhibition at 48 hours (one generation) | hit rate 5.9% among 310,000 | P. falciparum luciferase growth in erythrocytes, 48 h | AID 504832 | Potency, µM (titrated, usually from 28.7 µM), for the others: at the highest dose activity change, negative = inhibition, hits mostly inhibitors; also: % is scaled to controls: 0 for no effect and ±100 for the full control effect
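Read-out is firefly luciferase luminescence from an integrated reporter in P. falciparum, so falling signal marks reduced parasite growth. Infected erythrocytes were at 2% hematocrit and 0.1% parasitemia (final) in Albumax-supplemented RPMI 1640.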
The depositor's hits bear a star; ? = inconclusive; · = not tested or not shown; [ ] = dose if it differs, or a comment. Shown are actives, neighbours in structure and some others; about 11% of the full set was active somewhere. Unless noted, calls follow the shape of the dose curve; as a rule, active = well fitted curve in the direction sought with a large enough effect; inconclusive = small, poorly fitted or top-dose-only effect, or another doubt; inactive = no such curve, though single readings can be large; an effect the other way counts as inactive or inconclusive. Potency is read from the fitted curve at half-maximal effect.

SMILES	NS1 inh	Pf growth 96h	AMA1 RON2 block	Sm TGR block	Pf growth 48h
COc1ccc(C/C(C)=N/NS(=O)(=O)c2ccc(Br)cc2)cc1	·	?	-17%	22µM*	14%
OCc1ccccc1Cn1ccnc1	·	·	-6%	·	·
CC(C)(C)NC(=O)C1c2ccccc2OCC(=O)N1Cc1ccco1 (centres undefined)	·	·	-6%	·	·
O=C(NC(Cc1ccccc1)C(=O)O)/C(=C\c1ccc(F)cc1)NC(=O)c1ccco1 (centres undefined)	13%	-24%	-3%	-5%	14%
CCN(Cc1nc2cc(Cl)ccc2c(=O)[nH]1)C(=O)c1cc(C2CC2)nn1-c1ccccc1	·	?	46%	-21%	?
COc1cccc(NC(=O)CN2CCCN(S(=O)(=O)c3ccc(Br)cc3)CC2)c1	·	·	·	-18%	·
C=Cc1ccc(Cn2c(=O)cc(C)c3c(C)nn(-c4ccccc4)c32)cc1	·	·	·	1%	·
O=C1C=C(NCCN2CCOCC2)C(=O)c2cnccc21	-40%	1.7µM*	·	-26%	1.5µM*
CN1CCN(c2nc(-c3cccnc3)nc3ccccc23)CC1	-1%	-20%	-1%	2%	?
COC(=O)CSc1nnc(-c2ccc(S(=O)(=O)N3CCCC3)cc2)o1	1%	?	-5%	4%	-3%
COCCCn1c(C2CCCCC2)nc2oc3cc(OC)ccc3c(=O)c2c1=O	8%	0.93µM*	2%	-6%	?
Cc1ccc(S(=O)(=O)CC(=O)c2ccccc2)cc1	3%	24%	-2%	17%	0%
Cn1nc(C(=O)Nc2ccc(S(=O)(=O)N3CCCCC3)cc2)c2ccccc2c1=O	·	8.3µM*	-7%	6%	?
COc1ccc(N2CCN(C(=O)CCNC(=O)c3ccc(C(C)(C)C)cc3)CC2)cc1	2%	?	-17%	2%	10µM*
CCOC(=O)C1=C(NC(=O)c2ccc(Br)o2)Nc2ccccc2N=C1	-36%	1.9µM*	11%	1%	1.7µM*
CCCOc1ccc(C2C(=O)N(C3CCCCCC3)CC(=O)N2Cc2ccccc2OC)cc1OC (centres undefined)	·	·	·	3%	·
Nc1nc(=S)c2ncn([C@@H]3O[C@H](CO)[C@@H](O)[C@H]3O)c2[nH]1	·	?	-17%	0%	10µM*
N#Cc1cc2c(=O)n3ccccc3nc2n(Cc2ccco2)c1=NC(=O)c1ccco1	28%	12µM*	?	-24%	?
CC(NC(=O)c1ccc([N+](=O)[O-])o1)C12CC3CC(CC(C3)C1)C2 (centres undefined)	-76%	29%	-10%	?	6.6µM*
CN(C)c1ccc2nc3c(=O)[nH]c(=O)nc-3n(CC(O)C(O)C(O)CO)c2c1 (centres undefined)	1%	44%	-9%	9%	4.1µM*
CCCn1c(/N=C/c2ccccc2O)nc2ccccc21	-3%	?	0%	-20%	43%
CC(C)NC(=S)N/N=C1\CCCCC1C1CCCCC1 (centres undefined)	-13%	3.3µM*	-7%	1%	·
O=C(Nc1ccc(Cl)cc1)Nc1nnc(SCc2ccc(Cl)cc2)s1	1%	5.2µM*	-8%	?	-7%
Cc1ccc(C(=O)NCCCNC(=O)c2ccccc2F)cn1	-12%	2.9µM*	-5%	5%	3%
CCn1c(SCC(=O)NC(=O)c2ccccc2OC)nc2ccccc21	15%	?	77%	-5%	29%
SMILES	NS1 inh	Pf growth 96h	AMA1 RON2 block	Sm TGR block	Pf growth 48h
CCOC(=O)C(C(=O)Nc1ccccn1)C1CCCCC1 (centres undefined)	-18%	9.3µM*	8%	-16%	6%
CC(=O)Nc1ccc(S(=O)(=O)NCCc2ccc3c(c2)OCCO3)cc1	·	·	-6%	·	·
COc1ccc(S(=O)(=O)Nc2cc(SCC(=O)O)c(O)c3ccccc23)cc1	3%	?	?	3.5µM*	4.1µM*
CCOc1ccccc1NC(=O)C1=C(C)Nc2ncnn2C1c1ccccn1 (centres undefined)	·	·	·	-2%	·
CCNc1ccc(Br)cc(C(=O)/C=C/c2ccc(Cl)cc2)c1=O	-31%	?	-16%	10µM*	-72%
CC1(C)CC(=O)C(C=Nc2ccc(C(=O)c3ccccc3)cc2N=CC2=C(O)CC(C)(C)CC2=O)=C(O)C1	18%	20%	119%	1%	?
CCCn1c(C(C)Nc2nc(-c3ccc(Cl)c([N+](=O)[O-])c3)cs2)nc2ccccc21 (centres undefined)	22%	5.9µM*	4%	-2%	13µM*
C[n+]1cc(-c2ccccc2)n2c1CCCCC2	-11%	1.7µM*	3%	44%	?
Cc1nc(CSc2nnc(Nc3cccc(C)c3C)s2)cs1	-33%	7.4µM*	0%	7%	?
CCn1c(=O)c2sccc2n2c(CCC(=O)Nc3ccc(C(C)C)cc3)nnc12	·	·	·	0%	·
CCN1CCN(c2ccc(S(=O)(=O)N3CCCCC3)cc2NC(=O)Cc2ccccc2)CC1	·	?	7%	1%	?
COc1ccccc1CNC(=O)c1c2c(nc3ccccc13)C(=O)N(C1CCCCC1)C2	·	·	·	5%	·
O=C(COc1ccccc1Cl)N1CCc2ccccc21	-14%	5%	12%	-3%	69%
Cc1ccc(CNC(=O)CC(C)S(=O)(=O)c2ccc3c(c2)NC(=O)CS3)o1 (centres undefined)	8%	?	0%	14µM*	16%
C=C(C)COc1ccc2c(C)c(CCC(=O)N3C[C@H]4C[C@@H](C3)c3cccc(=O)n3C4)c(=O)oc2c1	-15%	2.6µM*	-8%	-19%	?
CC(C(=O)Nc1ccccc1)N1CCN(C(=O)c2ccco2)CC1 (centres undefined)	·	-21%	-3%	-3%	-21%
Cc1ccc(NC(=O)N2CCN3CCCCC3C2)cc1F (centres undefined)	·	·	·	2%	·
Cc1ccc(C2=NO[C@@](CC(=O)O)(C(=O)Nc3ccc4c(c3)OCCO4)C2)cc1	-2%	8%	6%	14µM*	32%
CCOc1ccc(NC(=O)CCC(=O)NNC(=O)c2ccccc2Cl)cc1	23%	?	60%	8%	17%
Cc1csc(NC(=O)CN2C(=O)c3ccccc3S2(=O)=O)n1	3%	13µM*	73%	3%	16%
Cc1ccc(C)c(N(CC(=O)Nc2cc(Cl)ccc2Oc2ccccc2)S(C)(=O)=O)c1	?	15µM*	-5%	9%	?
Cc1ccc(S(=O)(=O)N2CCN(c3nc(C)c4c(c3C#N)CC(C)(C)OC4)CC2)cc1	9%	-22%	-4%	0%	6.6µM*
O=C(CCCN1C(=O)c2ccccc2C1=O)Nc1c2c(nc3c1CCC3)CCC2	6%	0.47µM*	14%	?	?
